Measured values from PubChem BioAssay AID2205 (University of Pittsburgh Molecular Library Screening Center, 2009).
About 1,600 (0.8%) of roughly 200,000 compounds were called active.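 Rule for the calls: active = plate Z-score above 3 for both tubulin-high and condensed-nucleus cell shares, with cell loss under 80%, at 10 µM; inactive = the rest, inconclusive results apart.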 The sample as a whole holds a higher share of actives than the screen did.

assay: tubulin staining increase by stabilizing compounds – imaging, high-content imaging, primary screen (AID 2205); conditions: HeLa tubulin immunostaining HCS, 24 h, at 10 µM; % Hoechst-high responders: measured here: nuclear condensation Hoechst responders, stronger effect = higher value, share of cells brighter than vehicle mean+2SD; % tubulin-high responders: stronger effect = higher value, share of cells brighter than vehicle mean+2SD; toxicity: measured here: cytotoxicity by cell density;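 for % tubulin-high responders: anti alpha tubulin signal scored within the nucleus-defined area of each cell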;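 for toxicity: 0% = mean cell density of plate MIN control wells and 100% = no cells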

Row | Compound | % Hoechst-high responders | % tubulin-high responders | toxicity
1 | O=C(Nc1ccccc1)/C(=C/c1ccc([N+](=O)[O-])cc1)NC(=O)c1ccccc1 | 4.34% | 2.81% (inactive) | 7.05%
2 | CCOc1ccc(NC(=S)N2CCC(N(C)CC3CCCO3)CC2)cc1 (stereo not drawn) | 1.17% | 2.22% (inactive) | 7.25%
3 | Cc1ccc(S(=O)(=O)NC(=O)N2CCCC(C)(C)C2)cc1 | 0.922% | 1.38% (inactive) | 2.22%
4 | C=CCn1cc(C(=O)NCc2ccc(Cl)cc2)c(=O)c2cc(S(=O)(=O)N(CC)CC)ccc21 | 2.4% | 2.86% (inactive) | 5.36%
5 | Cc1cc(C)n(-c2nc(C(F)(F)F)nc3ccccc23)n1 | 2.48% | 5.42% (inactive) | 5.25%
6 | CCOC(=O)c1cc(NC(=O)c2cccnc2)cc(C(=O)OCC)c1 | 1.98% | 4.37% (inactive) | 5.37%
7 | COc1ccc(C(=O)CSc2nnc(COc3ccccc3)n2Cc2ccco2)cc1 | 8.33% | 11.9% (inactive) | 4.55%
8 | CCCOC(=O)c1[nH]c2c(c1C)C(=O)CC(c1cccs1)C2 (stereo not drawn) | 49.4% | 25.2% (active) | 48.6%
9 | CCOc1ccc(C2c3[nH]c4ccccc4c3CCN2Cc2cn(CC)nc2C)cc1 (stereo not drawn) | 3.06% | 2.78% (inactive) | 2.13%
10 | Cc1cc(C)c2c(c1)cc(C)c1nnc(SCC(=O)Nc3cc(C)on3)n12 | 18.1% | 40.6% (active) | 66.4%
11 | O=c1oc2ccccc2cc1-c1cn(-c2ccccc2)c(=S)[nH]1 | 36.5% | 12.5% (active) | 39.3%
12 | CCOC(=O)c1sc2nc(CSCC(=O)OCc3ccc(C(=O)OC)o3)[nH]c(=O)c2c1C | 1.26% | 1.86% (inactive) | 6.86%
13 | O=C(/C=C/c1ccc(Cl)c([N+](=O)[O-])c1)c1cccnc1 | 0.942% | 1.22% (inactive) | 2.98%
14 | CN(Cc1ccccc1)C(=O)COC(=O)c1ccccc1Nc1ccccc1 | 1.59% | 6.59% (inactive) | 4.42%
15 | Cc1ccc(-c2cc(C(=O)N/N=C/C=C/c3ccco3)c3ccccc3n2)cc1C | 1.03% | 1.52% (inactive) | 10.1%
16 | CCOC(=O)CSC1=C(C#N)C(c2sccc2C)CC(=O)N1 (stereo not drawn) | 46% | 25.8% (active) | 48.2%
17 | Cc1ccc(S(=O)(=O)N(C)C)cc1NC(=O)COC(=O)C1COc2ccccc2O1 (stereo not drawn) | 2.45% | 3.07% (inactive) | 5.9%
18 | O=C(c1cnn(-c2ccc(Cl)cc2)c1)c1ccccc1O | 3.19% | 3.73% (inactive) | 2.4%
19 | O=C(O)CCN(Cc1ccccc1)S(=O)(=O)c1c(Cl)cccc1Cl | 1.31% | 2.16% (inactive) | 1.51%
20 | NC(=O)c1ccc(NC(=O)COC(=O)c2c3c(nc4ccccc24)/C(=C\c2ccc4c(c2)OCO4)CCC3)cc1 | 1.77% | 5.36% (inactive) | 8.9%
21 | O=S(=O)(c1cccc(C(F)(F)F)c1)N1CCN(c2cnccn2)CC1 | 2.29% | 4.64% (inactive) | 6.14%
